Test results taken from the supplement of paper PMC3545927.
This is one part of the list. The hit rate among all sequences tested is not known here.

Biological target: furin, P09958
Assay: furin cleavage Z-score vs untreated control; higher = more cleavage, active = 3.5 or more, inactive = 1 or less, 8 variable residues between constant flanks
Summary of the method: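 Peptides 8 residues long, fused to a cDNA oligonucleotide, were fixed to magnetic beads by the N-terminus and exposed to purified furin. The 0.01 ml reactions contained 50 mM HEPES pH 7.5 with CaCl2 and NaCl at 1:10 enzyme:substrate and ran 7.5, 15 or 30 min. For the cleavage Z-score, log counts of sequenced released DNA were compared with furin-free reactions, lowess-adjusted and scaled by median absolute deviation.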

Chain of furin, P09958 (P09958 whole entry): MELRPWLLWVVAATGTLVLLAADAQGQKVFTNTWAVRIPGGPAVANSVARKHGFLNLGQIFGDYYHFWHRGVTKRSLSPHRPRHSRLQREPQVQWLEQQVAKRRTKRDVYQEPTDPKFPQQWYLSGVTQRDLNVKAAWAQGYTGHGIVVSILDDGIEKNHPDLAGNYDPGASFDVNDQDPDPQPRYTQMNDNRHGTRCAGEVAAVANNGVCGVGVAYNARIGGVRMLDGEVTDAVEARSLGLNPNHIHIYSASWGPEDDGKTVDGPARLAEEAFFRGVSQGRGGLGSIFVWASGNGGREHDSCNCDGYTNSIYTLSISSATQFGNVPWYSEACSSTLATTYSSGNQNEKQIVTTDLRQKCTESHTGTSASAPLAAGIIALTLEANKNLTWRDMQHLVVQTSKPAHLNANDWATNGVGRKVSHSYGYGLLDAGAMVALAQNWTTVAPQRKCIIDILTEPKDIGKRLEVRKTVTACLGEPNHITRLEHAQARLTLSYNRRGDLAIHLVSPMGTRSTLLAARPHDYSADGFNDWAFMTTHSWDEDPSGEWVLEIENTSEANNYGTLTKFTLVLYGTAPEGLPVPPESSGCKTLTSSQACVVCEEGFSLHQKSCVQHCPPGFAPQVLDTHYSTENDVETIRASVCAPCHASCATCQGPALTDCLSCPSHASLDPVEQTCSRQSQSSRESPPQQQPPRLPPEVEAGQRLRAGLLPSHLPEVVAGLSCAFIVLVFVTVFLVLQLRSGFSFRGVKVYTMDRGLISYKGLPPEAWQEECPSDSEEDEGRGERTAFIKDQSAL

| Sequence | furin cleavage Z-score (7.5 min) | furin cleavage Z-score (15 min) | furin cleavage Z-score (30 min) |
| --- | --- | --- | --- |
| CAITLPQDAVAGNASASA [HC898] | -0.191 (inactive) | -0.999 (inactive) | -1.58 (inactive) |
| CAITAYAQQTAGNASASA [HC675] | -0.902 (inactive) | -0.292 (inactive) | -0.928 (inactive) |
| CAGADTAACGAGNASASA [HC654] | -0.934 (inactive) | -0.244 (inactive) | -0.368 (inactive) |
| CACGWAGWLLAGNASASA [HC206] | 0.181 (inactive) | -0.831 (inactive) | -0.0867 (inactive) |
| CAENTTPCSGAGNASASA [HC1981] | -1.67 (inactive) | 0.267 (inactive) | -0.382 (inactive) |
| CASAPSLKATAGNASASA [HC1264] | -1.75 (inactive) | -0.175 (inactive) | -1.74 (inactive) |
| CAMEECSQQLAGNASASA [HC1762] | 1.29 | 0.207 (inactive) | 0.503 (inactive) |
| CAMEECSQHKAGNASASA [HC1774] | -0.682 (inactive) | 0.0797 (inactive) | -0.301 (inactive) |
| CAGARRAKRKAGNASASA [FS-1326] | 5.27 (active) | 5.92 (active) | 5.79 (active) |
| CAVCPRMKRKAGNASASA [FS-385] | 6.36 (active) | 7.19 (active) | 7.64 (active) |
| CAMAARMKRKAGNASASA [FS-1467] | 8.01 (active) | 8.75 (active) | 8.6 (active) |
| CAEVVSSTWVAGNASASA [HC135] | 0.7 (inactive) | -1.48 (inactive) | 0.771 (inactive) |
| CAVFTGLTHIAGNASASA [HC941] | -1.4 (inactive) | 0.134 (inactive) | -1.78 (inactive) |
| CAQMVIIKLGAGNASASA [HC628] | 1.18 | -0.535 (inactive) | 0.271 (inactive) |
| CAKKRRATRFAGNASASA [FS-450] | 1.73 | 3.42 | 4.38 (active) |
| CAQNERSYRIAGNASASA [FS-183] | -0.223 (inactive) | 1.02 | 0.628 (inactive) |
| CAILQRLKRIAGNASASA [FS-1346] | 3.62 (active) | 3.86 (active) | 6.79 (active) |
| CAIFKRKKRIAGNASASA [FS-1212] | 3.24 | 3.6 (active) | 5.56 (active) |
| CANPQRFDRIAGNASASA [FS-1039] | -0.635 (inactive) | -0.196 (inactive) | 0.174 (inactive) |
| CAKTNRKTRFAGNASASA [FS-345] | 1.94 | 3.24 | 4.81 (active) |
| CAFLEVVTSTAGNASASA [HC2267] | -1.17 (inactive) | -0.113 (inactive) | -1.92 (inactive) |
| CARAFTEAMTAGNASASA [HC1539] | 0.545 (inactive) | -0.418 (inactive) | 0.0305 (inactive) |
| CAVAYYRGLDAGNASASA [HC868] | 0.403 (inactive) | 1.75 | -1.15 (inactive) |
| CAAHWGVLAGAGNASASA [HC336] | -1.27 (inactive) | -1.2 (inactive) | -0.699 (inactive) |

| Sequence | furin cleavage Z-score (7.5 min) | furin cleavage Z-score (15 min) | furin cleavage Z-score (30 min) |
| --- | --- | --- | --- |
| CAKKRRKKRIAGNASASA [FS-936] | 3.69 (active) | 6.37 (active) | 7.05 (active) |
| CAIQSRRKKIAGNASASA [FS-443] | 0.424 (inactive) | -0.328 (inactive) | 0.24 (inactive) |
| CAEWLRKKRIAGNASASA [FS-418] | 0.96 (inactive) | 1.09 | 1.3 |
| CASLHLKKRIAGNASASA [FS-625] | -0.694 (inactive) | -1.61 (inactive) | 0.811 (inactive) |
| CAIYCRKKRIAGNASASA [FS-806] | 2.51 | 0.629 (inactive) | 4.48 (active) |
| CAYREVPCHRAGNASASA [HC2429] | 1.27 | -0.258 (inactive) | -1.27 (inactive) |
| CACNDSLNTGAGNASASA [HC375] | -1.58 (inactive) | 0.314 (inactive) | -2.54 (inactive) |
| CAVVCCSMAYAGNASASA [HC2063] | 0.877 (inactive) | 1.72 | 0.58 (inactive) |
| CAKKIRGKRFAGNASASA [FS-672] | 6.75 (active) | 8.84 (active) | 7.44 (active) |
| CADRSRGKRFAGNASASA [FS-410] | 7.7 (active) | 10.3 (active) | 8.8 (active) |
| CATTPSSGSWAGNASASA [HC55] | -0.371 (inactive) | -0.739 (inactive) | -0.54 (inactive) |
| CAVVCCSMSYAGNASASA [HC94] | 0.423 (inactive) | 0.141 (inactive) | 0.568 (inactive) |
| CADEVDGVDEAGNASASA [CS2] | -0.934 (inactive) | -0.925 (inactive) | -0.54 (inactive) |
| CAPCTPLPAPAGNASASA [HC1195] | -0.0603 (inactive) | -1.7 (inactive) | -1.53 (inactive) |
| CALELRRVRSAGNASASA [FS-605] | 0.493 (inactive) | 1.94 | 2.52 |
| CAHLKRDTEDAGNASASA [FS-2863] | -0.885 (inactive) | 0.879 (inactive) | -0.411 (inactive) |
| CAPKSRIVRSAGNASASA [FS-369] | 14.9 (active) | 13.8 (active) | 11.4 (active) |
| CAPLRRFWRSAGNASASA [FS-1602] | -0.433 (inactive) | -0.244 (inactive) | 0.194 (inactive) |
| CASAGHTVSGAGNASASA [HC356] | -0.221 (inactive) | -0.0745 (inactive) | 0.22 (inactive) |
| CASAGRHVRSAGNASASA [FS-1408] | 8 (active) | 10.8 (active) | 7.16 (active) |
| CAHLKRRVRSAGNASASA [FS-793] | 11.8 (active) | 10.6 (active) | 9.61 (active) |
| CADRSRRVRSAGNASASA [FS-1190] | 12.9 (active) | 12.1 (active) | 9.2 (active) |
| CAFSSRDERSAGNASASA [FS-588] | -0.242 (inactive) | -1.07 (inactive) | -1.76 (inactive) |
